Measurements published in PubChem BioAssay AID2384 (Southern Research Specialized Biocontainment Screening …, 2010).
Screen size: about 2,300 compounds; about 1,100 (48%) were called active. No rule for the calls is given here. So high a share suggests a set chosen from earlier hits. The list shows a part of the results. Results with a measured potency or affinity are listed apart.

experiment: S. typhi counter-screen signal inhibition – fluorescence, 4 h, counter-screen for PhoP regulon inhibitor project, dose response (AID 2384); details: S. typhi GFP reporter counter-screen; series mostly up to 150 µM

| SMILES | inhibition |
| --- | --- |
| O=C1CCCC2=C1C(c1ccncc1)Nc1ccccc1N2 (centres undefined) | inactive |
| Clc1ccc(Nc2nc(C3CC3)cs2)cc1 | inactive |
| CCn1nnnc1NCc1cccc(Cl)c1 | inactive |
| CCN(CC(=O)Nc1ccc(C(=O)OC)cc1)C1CCCCC1 | inactive |
| CC(c1ccccc1)(c1ccccc1)c1ccncc1 | inactive |
| COc1ccc(C2C(C(=O)NCc3cccnc3)c3ccccc3C(=O)N2C)cc1OC (centres undefined) | inactive |
| C1=Nc2ccccc2CN1c1ccccc1 | inactive |
| CCC(Sc1nc2ccncc2[nH]1)C(=O)Nc1ccc(C)c(Cl)c1 (centres undefined) | inactive |
| Cc1cc(C(=O)Nc2cccnc2)on1 | inactive |
| CCCCNC(=O)CCC(=O)Nc1ccc2nc(N3CCC(C)CC3)cc(C)c2c1 | inactive |
| Cc1cc(N2CCN(C3CCCCC3)CC2)nc2cccc(O)c12 | inactive |
| COc1cccc2[nH]c3c(N4CCN(Cc5ccc6c(c5)OCO6)CC4)ncnc3c12 | inactive |
| CCn1c(O)c(N=NC(=O)CNC(=O)/C=C/c2ccco2)c2ccccc21 | inactive |
| COc1ccc2[nH]cc(C(=O)CCl)c2c1 | inactive |
| Cc1ccc(C)c(OCc2ccc(C(=O)NN)o2)c1 | inactive |
| Cn1ncc(N=Cc2ccccc2O)c1C(=O)N1CCOCC1 | inactive |
| Cc1nc(-c2ccc(C(=O)N3CCOCC3)cc2)cs1 | inactive |
| O=C(Cc1ccc(F)cc1)NC1CCCC1 | inactive |
| O=C(NC1CCCCC1)c1ccc(S(=O)(=O)NCc2cccnc2)cc1 | inactive |
| CCOc1ccc(NC(=S)Nc2cc(C)[nH]n2)cc1 | inactive |
| CCOc1ccc(OCCSc2nc3ccccc3[nH]2)cc1 | inactive |
| Cc1cc(NS(=O)(=O)c2ccc(NC(=S)NC(=O)c3cccnc3)cc2)no1 | inactive |
| O=S(=O)(Nc1ncccn1)c1ccc(NC(=S)Nc2cccc(Cl)c2)cc1 | inactive |

| SMILES | inhibition |
| --- | --- |
| Cc1ccc(NC(=O)OCc2cccs2)cc1 | inactive |
| CC1CCCC(NC(=O)COC(=O)Cc2c[nH]c3ccccc23)C1C (centres undefined) | inactive |
| Cc1ccc(-c2c(C)n([O-])c3c([n+]2=O)CCCC3)o1 | inactive |
| COc1ccccc1OCc1nnc(SCC(=O)NCc2ccco2)n1Cc1ccco1 | inactive |
| COC(=O)c1cc2sccc2n1Cc1nc(-c2ccc(OC)cc2)oc1C | inactive |
| O=C(CSc1nc2ncc(Cl)cc2[nH]1)NCC(=O)Nc1ccc(F)c(F)c1F | inactive |
| Nc1ncnc2nc(SCC(=O)Nc3cccc(C(F)(F)F)c3)[nH]c12 | inactive |
| c1cncc(CSc2ccc(-c3cccs3)nn2)c1 | inactive |
| Cn1c(-c2ccc(CN3CCCCC3)o2)nc2ccccc21 | inactive |
| COc1ccc(CNc2nc3ccccc3n2C)c(O)c1 | inactive |
| CCN(CC)S(=O)(=O)c1ccc(/C(O)=C(\C#N)c2nc3ccccc3n2C)cc1 | inactive |
| CC1=C(c2ccccc2)SC2=NCCN21 | inactive |
| COCc1[nH]nc2c1C(c1c(F)cccc1Cl)C(C#N)=C(N)O2 (centres undefined) | inactive |
| CC1(C)CC(N2CCN(c3ccccc3)CC2)=CC(=[N+]2CCCC2)C1 | inactive |
| CC1CCC[C@H](O)CCCCCc2cc(O)cc(O)c2C(=O)O1 (some centres undefined) | inactive |
| CC1=C(C#N)CCC(=O)N1Cc1c(C)cc(C)cc1C | inactive |
| Nn1cnnc1N/N=C\c1ccc(-c2ccccc2[N+](=O)[O-])o1 | inactive |
| O=[N+]([O-])c1ccc(/C=N/NC(=S)Nc2ccc(Cl)cc2Cl)s1 | inactive |
| COc1ccc(CNC(=O)CCC(=O)N2C[C@H]3C[C@H](C2)c2cccc(=O)n2C3)cc1 | inactive |
| Cc1cc(NS(=O)(=O)c2ccc(NC(=O)C(C)Oc3ccc4c(C)cc(=O)oc4c3)cc2)no1 (centres undefined) | inactive |
| COc1cc(OC)nc(NC(=O)C(C)C)n1 | inactive |
| CCNc1nc(N)nc(Oc2ccc(OCCOc3ccc(Cl)cc3Cl)nn2)n1 | inactive |
| COc1cc(/C=C/C(=O)O)cc2c1OCCO2 | inactive |

| SMILES | inhibition |
| --- | --- |
| CCCC(CCC)C(=O)NCCN1CCOCC1 | inactive |
| CCn1nccc1C(=O)Nc1cc(Cl)cc(Cl)c1 | inactive |
| CCOC(=O)/C=C1/N(C)c2ccccc2C1(C)C | inactive |
| O=Cc1ccc(O)cc1O | inactive |
| CCCOc1ccc(-c2cn3ccccc3n2)cc1 | inactive |
| Cc1ccc(-c2noc(CN3CCCCC3)n2)cc1 | inactive |
| Cc1ccc2nsnc2c1S(=O)(=O)NCc1ccc2c(c1)OCO2 | inactive |
| Cc1[nH]nc2c1C(c1ccc(-c3ccccc3C#N)o1)C(C#N)=C(N)O2 (centres undefined) | inactive |
| COc1ccc(NC(=O)CN(C)S(=O)(=O)c2ccc(Cl)cc2)cc1Cl | inactive |
| O=C(NCc1cccnc1)c1ccc(COc2ccc(Cl)cc2)cc1 | inactive |
| Cn1cc(S(=O)(=O)NCC2CCCO2)c(=O)n(C)c1=O (centres undefined) | inactive |
| C[C@]1(OC(=O)/C=C/c2ccccc2)C[C@@H](O)[C@]2(O)C=CO[C@@H](O[C@@H]3O[C@H](CO)[C@@H](O)[C@H](O)[C@H]3O)[C@@H]21 | inactive |
| O=C(NC(=S)Nc1c(F)cc(F)cc1Br)c1ccc2c(c1)OCCO2 | inactive |
| O=C(/C=C/c1ccco1)NC(=S)Nc1cccc(-c2nc3ccccc3o2)c1 | inactive |
| O=C(/C=C/c1ccccc1)NNC(=O)c1ccco1 | inactive |
| CC(=O)c1cccc(NC(=S)NNC(=O)c2ccco2)c1 | inactive |
| COc1ccc(C(C(=O)Nc2ccc(C(C)C)cc2)N(Cc2ccco2)C(=O)CC2NC(=O)NC2=O)cc1 (centres undefined) | inactive |
| Nc1nc(=S)c2[nH]cnc2[nH]1 | inactive |
| COc1ccc(C2C3=C(CC(C)(C)CC3=O)Nc3cc4c(cc32)OCO4)cc1 (centres undefined) | inactive |
| O=C(CSc1ccccc1)N1CCC(N2CCC(C(=O)N3CCCC3)CC2)CC1 | inactive |
| C[C@@H](C(=O)NC1CCCC1)N1C(=O)N2CCc3c([nH]c4ccccc34)[C@@]2(C)C1=O | inactive |
| CCOC(=O)c1cccc(NC(=O)C2CCC(CNc3c(N4CCOCC4)c(=O)c3=O)CC2)c1 (centres undefined) | inactive |
| O=C(c1cccs1)N1CCC(N2CCN(c3ccccc3)CC2)CC1 | inactive |

| SMILES | inhibition |
| --- | --- |
| CCN1CCN(C2=C(NS(=O)(=O)c3ccc(Br)cc3)C(=O)c3ccccc3C2=O)CC1 | inactive |
| COc1ccc(C(=O)N2CCN(C(=O)Cc3ccccc3)CC2)cc1OC | inactive |
| CCN1CCN(c2cc(C)c3cc(NC(=S)N4CCN(c5ccccc5F)CC4)ccc3n2)CC1 | inactive |
| O=C(C[n+]1cn(C(F)F)c2ccccc21)c1ccc(Br)cc1 | inactive |
| CC(=O)C1=C(O)C(=O)N(CCN2CCOCC2)C1c1ccccc1 (centres undefined) | inactive |
| CCc1ccc(C(=O)CC2(O)C(=O)N(CN3CCOCC3)c3ccccc32)cc1 (centres undefined) | inactive |
| Cn1c(=NC(=O)COc2ccccc2)sc2cccc(F)c21 | inactive |
| Cc1cc(NC(=O)/C=C/C(=O)N(c2ccccc2C)C(C(=O)NC2CCCC2)c2ccc(F)cc2)no1 (centres undefined) | inactive |
| CC(=O)c1c(N2CCN(c3cccc(Cl)c3)CC2)nc(=S)n(-c2ccccc2)c1C | inactive |
| O=C(Nc1ccc(Cl)cc1)N1CCOC12CCC1(CC2)OCCO1 | inactive |
| CCc1cccc(NC(=O)CSC2=NS(=O)(=O)c3ccccc32)c1 | inactive |
| O=C(Cc1ccccc1)NCC(=O)Nc1cccc(Cl)c1 | inactive |
| NC(=O)SCC(=O)Nc1ccc(Cl)c(Cl)c1 | inactive |
| Cc1ccc(NC(=O)c2cc(NC(=O)CCCC(=O)O)ccc2Cl)cc1Cl | inactive |
| Cc1cnc(C(=O)OCC(=O)Nc2cccc(Cl)c2)cn1 | inactive |
| O=C(COc1ccc(Cl)cc1)Nc1cccc(-c2ccc3nncn3n2)c1 | inactive |
| CCOC(=O)c1ccc(NC(=O)CSC(=S)N2CCOCC2)cc1 | inactive |
| O=C(Cn1nc(Cc2ccncc2)c2ccccc2c1=O)Nc1cccnc1Cl | inactive |
| CCCN(C(=O)CSc1nc2ccccc2n1CC)C1CCS(=O)(=O)C1 (centres undefined) | inactive |
| O=C(Nc1ccc2c(c1)OCCO2)C1CCCN1C(=O)Nc1ccc(F)cc1 (centres undefined) | inactive |
| c1cnc2nc(-c3ccc4c(c3)OCO4)cn2c1 | inactive |
| Clc1ccc(Cn2cccc2C2=NCCO2)cc1 | inactive |
| COc1ccc(-c2nnc(SC(C)C(=O)Nc3nccs3)n2Cc2ccccc2)cc1OC (centres undefined) | inactive |

| SMILES | inhibition |
| --- | --- |
| CN(C)C(=O)CSc1nnc(Cc2ccc([N+](=O)[O-])cc2)o1 | inactive |
| COc1ccc(N(CC(=O)N2c3ccccc3CC2C)S(=O)(=O)c2c(C)noc2C)cc1 (centres undefined) | inactive |
| CCOC(=O)c1[nH]c2ccc(Cl)cc2c1NC(=O)c1nonc1C | inactive |
| Cc1ccc(/C=N/NC(=O)Cc2cccn2C)cc1 | inactive |
| Cc1oc(/N=C/c2ccc(O)cc2O)c(C#N)c1C | inactive |
| Cc1cc(Cl)ccc1OCC(=O)N/N=C/c1ccncc1 | inactive |
| O=C(N/N=C/c1ccc(O)cc1O)C(=O)N/N=C/c1ccc(O)cc1O | inactive |
| O=C(N/N=C/c1ccc(N2CCOCC2)cc1)c1ccc(O)cc1 | inactive |
| CN(CC(=O)Nc1ccc(F)c(F)c1F)c1cnccn1 | inactive |
| C[C@@H](NC(=O)[C@@H]1Cc2ccccc2CN1)C(=O)NCC1CCCO1 (some centres undefined) | inactive |
| CCCOc1ccc(C2C(C(=O)c3ccc(C)o3)=C(O)C(=O)N2CCCn2ccnc2)cc1 (centres undefined) | inactive |
| C=CCNc1nc(-c2ccccc2)nc(-n2ccnc2)n1 | inactive |
| c1ccc2c(c1)CCN(c1nc3ccccc3n3cnnc13)C2 | inactive |
| CC1(NC(=O)NCCCCCCNC(=O)NC2(C)CCS(=O)(=O)C2)CCS(=O)(=O)C1 (centres undefined) | inactive |
| O=c1c2ccccc2[nH]c2ccc(F)cc12 | inactive |
| O=c1[nH]n(-c2ccccc2)c(=O)c2ccccc12 | inactive |
| COc1ccc(N=Cc2c(O)n(CC3CCCO3)c(=O)[nH]c2=O)cc1 (centres undefined) | inactive |
| Cc1cccc(N2CCN(C(=O)C3CCN(c4nnc(-n5cccc5)s4)CC3)CC2C)c1 (centres undefined) | inactive |
| Cc1nn(C)c(C)c1NC(=O)c1ccc(S(=O)(=O)N(C)C)cc1 | inactive |
| Cc1cc(-c2nc3ccccc3o2)c2ccccc2n1 | inactive |
| COc1ccccc1Nc1cc(C(=O)NCc2cccnc2)c2ccccc2n1 | inactive |
| CC(C)(C)Nc1c2ccccc2nc2ccccc12 | inactive |
